From PubChem
Shown are actives, neighbours in structure and some others; about 3.1% of the full set was active somewhere.
ARNT-TACC3 inh = disruptors of human ARNT/TACC3 interaction | inhibition, % at 9.99 µM | Q9Y6A5 | AlphaScreen His-ARNT PAS-B/GST-TACC3 binding, luminescence; TACC3 fragment carries E629A point mutation | 390,000 tested, 0.66% active;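 active means mean inhibition of replicates at least 50% and at least half of replicates each reaching 50%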
HSF1 activator = increases HSF-1 driven luciferase reporter signal. NIH3T3-HGL HSF-1 luciferase reporter, MG132, 8 h; 100% = twice DMSO control signal. activation, % at 9 µM. 300,000 tested, 1.7% active. AID 504408;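 active means mean replicate activation of at least 50% with a set share of replicates each reaching 50%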
HSF1 inh = HSF1 inhibition | NIH3T3-HGL HSE-luciferase, MG132-induced, luminescence 8 h; stronger effect = lower value | activity change, negative = inhibition, % at 7.5 µM (by protocol) | 300,000 tested, 0.77% active;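 active means more than half of replicate wells show activity change below -50%, luminescence cut by over half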;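 further: luciferase reports HSF-1 transcriptional activity via heat shock element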
HSP90 inh = blocks HSP90-mediated luciferase refolding in reticulocyte lysate; inhibition, % at 5.6 µM; AID 1789; 290,000 tested, 0.91% active; Rabbit reticulocyte lysate, luciferase refolding luminescence, 3 h;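 active means inhibition above the screen-wide mean plus 3 SD, computed separately per campaign, cut at about 16% in these data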;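 further: inhibitors lower the luminescence because luciferase stays unfolded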
HIF act = HIF pathway transcriptional activation. U2OS HRE-luciferase reporter, luminescence; normalized: DMSO 0%, desferrioxamine 100%. activation, % at 7.5 µM (by protocol). 300,000 tested, 0.32% active. AID 1910;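 active means mean activation of at least 10% of the iron chelator positive control signal, with at least half of replicates also reaching 10%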
Numbers stand for hits; . = inactive; ? = inconclusive; / = no result given; + = active, no number.

SMILES	ARNT-TACC3 inh	HSF1 activator	HSF1 inh	HSP90 inh	HIF act
CC(=O)Nc1ccc(C(=O)OCC(=O)c2ccc(C)c([N+](=O)[O-])c2)cc1	.	58.3	.	.	.
O=C(Nc1cccc(Br)c1)c1cc2ccccc2o1	.	86	.	.	.
C[C@H](CO)N1C[C@H](C)[C@@H](CN(C)C(=O)c2ccccn2)Oc2ncc(-c3ccccc3F)cc2C1=O	.	/	/	/	/
Cc1ccc(S(=O)(=O)N2CC[C@@H]3[C@H]2c2cc(C#Cc4ccc(F)cc4)ccc2N[C@@H]3CO)cc1	.	/	/	/	/
CN(C)C(=O)COC(=O)c1ccccc1OCC(=O)Nc1ccc(SC(F)F)cc1	.	.	.	.	.
CCc1ccccc1NC(=O)COc1ccc2c(c1)OCO2	.	.	.	.	.
COc1cccc(S(=O)(=O)N[C@@H]2CC[C@@H](CCn3cc(-c4ccccc4)nn3)O[C@H]2CO)c1	.	/	/	/	/
C[C@@H]1CCCCO[C@H](CN(C)C(=O)Nc2ccc(F)cc2)[C@H](C)CN([C@H](C)CO)C(=O)c2cc(NC(=O)CCC(F)(F)F)ccc2O1	.	/	/	/	/
CC(=O)c1ccc(N2CCN(C(=O)c3n[nH]c4ccccc34)CC2)cc1	.	56	.	.	.
C/C(=C\C(=O)c1ccc(Cl)cc1)Nc1ccc(N2CCOCC2)cc1	.	.	.	.	.
COc1ccc(O)c(C2=Nc3ccccc3N=C(c3cccs3)C2)c1	.	.	-63	.	.
Cc1cccc(S(=O)(=O)N2C[C@H](O)COC[C@H]3O[C@H](CC(=O)N4CCN(C)CC4)CC[C@@H]32)c1	.	/	/	/	/
N#Cc1ccccc1NC(=O)COc1ccc2c(c1)OCO2	.	88.1	.	.	.
Cc1cc(NC(=O)CCN2C(=O)/C(=C/c3ccccc3Cl)SC2=S)no1	.	54.4	.	.	.
C[C@H](CO)N1C[C@H](C)[C@@H](CN(C)C(=O)c2cnccn2)Oc2cc(C3=CCCC3)ccc2S1(=O)=O	.	/	/	/	/
Cc1cccc(C)c1NC(=O)c1nc(S(=O)(=O)Cc2ccccc2)ncc1Cl	.	596	.	.	.
COc1ccc(NC(=O)N(C)C[C@@H]2OCCCC[C@@H](C)Oc3ccc(NS(=O)(=O)c4ccc(Cl)cc4)cc3C(=O)N([C@@H](C)CO)C[C@@H]2C)cc1	.	/	/	/	/
CCOC(=O)c1sc(NC(=O)CSc2nc3ccccc3s2)c(C(=O)OCC)c1C	/	.	.	.	.
COc1cccc(NC(=O)N[C@H]2CC[C@H](CC(=O)NCc3ccncn3)O[C@@H]2CO)c1	.	/	/	/	/
Cc1cccc(N2CCN(C(=O)c3cc(S(=O)(=O)N4CCCC4)cn3C)CC2)c1C	.	.	.	.	.
CS(=O)(=O)c1ccc2nc(NC(=O)C3CC3)sc2c1	/	.	.	/	15
CC(C)CNC(=S)N1CCN(C(c2ccccc2)c2ccccc2)CC1	.	.	.	.	.
CC(C)Nc1nc(-c2ccccc2)nnc1-c1ccccc1	.	.	.	.	.
CN1C(=O)c2cc(NC(=O)C3CCCCC3)ccc2OC[C@@H]2O[C@@H](CC(=O)NCc3ccccc3F)CC[C@@H]21	.	/	/	/	/
COc1cccc(-c2ccc3c(c2)[C@@H]2[C@@H](CCN2S(=O)(=O)c2cn(C)cn2)[C@@H](CO)N3)c1	+	/	/	/	/
SMILES	ARNT-TACC3 inh	HSF1 activator	HSF1 inh	HSP90 inh	HIF act
COc1ccccc1-c1nnc(-c2ccc(C)cc2)o1	.	?	.	/	.
Cc1ccc(Sc2nc(-c3ccccc3)nnc2C(F)(F)F)cc1	.	151	.	.	.
COc1cc2nc(CSc3nc(-c4ccc(F)cc4)cs3)[nH]c(=O)c2cc1OC	/	67	.	.	.
O=c1nc2n(c3ncccc13)CCC2	.	.	.	16	.
CN(C(=O)C1CCC(CNS(=O)(=O)c2cccc3cccnc23)CC1)C1CCCCC1 (configuration not stated)	.	.	.	.	.
CCSc1nnc(-c2ccc(S(=O)(=O)NCc3cccs3)cc2)o1	.	.	-68	.	.
Cc1cc(C)cc(N2C(=O)CN(Cc3ccccc3)C2=S)c1	.	.	-78	.	.
CCN(C(=O)c1cc2c(=O)[nH]c3ccc(C)cc3c2s1)c1ccccc1F	.	57.9	.	.	.
O=C(Nc1ccccc1N1CCCC1)C1CCN(S(=O)(=O)c2ccccc2C(F)(F)F)CC1	.	.	.	/	.
O=C(/C=C/c1cn(CC(O)CN2CCCCC2)c2ccccc12)c1ccccc1 (configuration not stated)	.	.	.	.	.
O=C(C[C@H]1CC[C@H]2[C@@H](COC[C@H](O)CN2Cc2ccccc2F)O1)N1CCc2ccccc2C1	.	/	/	/	/
CCC(C)[C@H](NC(=O)[C@@H]1Cc2ccccc2CN1)C(=O)Nc1ccc2c(c1)OCO2 (some centres not stated)	/	77	.	.	.
CCc1cccc(NC(=O)c2cccc(S(=O)(=O)N3CCN(C)CC3)c2)c1	.	78	.	.	.
CN(C)c1ccc2c(c1)[C@@H]1C[C@@H](CC(=O)NCc3cc(F)ccc3F)O[C@@H](CO)[C@@H]1O2	.	/	/	/	/
O=C(Nc1cccc([N+](=O)[O-])c1)c1[nH]ncc1Cl	.	52	.	.	.
COc1cccc(C(=O)Nc2ccc3c(c2)OC[C@H](C)NC[C@@H](C)[C@@H](OC)CN(C)C3=O)c1	.	/	/	/	/
O=C(Nc1nnc(SCCN2CCOCC2)s1)C1CC(=O)N(c2ccccc2)C1 (configuration not stated)	.	.	.	.	.
CCc1nnc(NC(=O)C2Cc3ccccc3CN2S(=O)(=O)c2ccc(C)cc2)s1 (configuration not stated)	.	58	.	.	.
C[C@@H]1CCCCO[C@@H](CN(C)Cc2ccc(C(F)(F)F)cc2)[C@H](C)CN([C@@H](C)CO)C(=O)c2cc(NC(=O)C3CCCCC3)ccc2O1	.	/	/	/	/
CC(NC(=O)Cn1nc(C(=O)O)c2ccccc2c1=O)c1ccccc1 (configuration not stated)	.	52	.	.	.
CC(C)c1onc(C(=O)N2CCN(C(c3ccccc3)c3ccccc3)CC2)c1[N+](=O)[O-]	/	.	-57	.	.
C[C@H](NC(=O)C[C@@H]1CC[C@@H](NC(=O)Cc2ccccn2)[C@H](CO)O1)c1ccccc1	.	/	/	/	/
C/C(=C\C(=O)c1ccccc1)NCc1ccc(F)cc1	.	65	.	.	.
O=C(N/N=C/c1ccccn1)c1ccc([N+](=O)[O-])cc1	.	.	-81	.	.
